# Assay results taken from PubChem BioAssay (Tox21).
# Results filed as inconclusive are left out. Entries that show only a call come without a potency. Values without a mark were called inactive. Calls of active or inactive are those of the source. Unless noted, calls come from the whole dose curve.
# Experiments:
# [1] = qHTS assay to identify small molecule antagonists of the vitamin D receptor (VDR) signaling pathway - cell viability counter screen (AID 743225; active = well fitted curve in the direction sought with a large enough effect in the repeat runs; an effect the other way counts as inactive or inconclusive; note: nearly all actives have a fitted effect of over 50% in size; note: potency is the fitted concentration of half-maximal effect)
# Procedure, shortened: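 Cells (VDR-UAS-bla HEK 293T) are plated, rested 4 h at 37C, dosed with compound and 3 nM final 1-alpha,25-dihydroxy vitamin D3, and incubated 16 h. Viability is taken from CellTiter-Glo luminescence in the reporter wells.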
# [2] = qHTS assay to identify small molecule agonists of the NFkB signaling pathway - cell viability counter screen (AID 1159515); note: series mostly up to about 61 µM; nearly all actives have a fitted effect of over 55% in size
# Procedure, shortened: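 NFkB-bla ME-180 cells, 2,000/well, were plated overnight at 37 C, 5% CO2, then exposed to compounds in DMSO for 5 hr. After the bla FRET read, CellTiter-Glo was added to the same wells; luminescence was read after 30 min at room temperature.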
# [3] = qHTS assay to identify small molecule agonists of the endoplasmic reticulum stress response signaling pathway (AID 1159516; active = well fitted activation curve with a large enough effect in the signal ratio in the repeat runs, not every such curve was filed as active; the % refers to the signal ratio)
# Procedure, shortened: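 CellSensor ESRE-bla HeLa cells, carrying a beta-lactamase reporter driven by the ER stress response element, were plated overnight and exposed to compounds for 5 hr at 37 C. Reporter activity was read as FRET substrate fluorescence after 2 hr at room temperature.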
# [4] = qHTS assay to identify small molecule antagonists of the retinoid-related orphan receptor gamma (ROR-gamma) signaling pathway - cell viability counter screen (AID 1159520; active = well fitted curve in the direction sought with a large enough effect in the repeat runs; an effect the other way counts as inactive or inconclusive; note: nearly all actives have a fitted effect of over 50% in size)
# Procedure, shortened: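 Tet-on ROR gamma CHO cells (1,000/well) were plated 4 hr, given compounds in DMSO for 2 hr at 37 C, then induced with 1 uM final doxycycline for 16 hr. Viability was read as ATP by CellTiter-Glo luminescence after 30 min.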
# [5] = biological target: Nuclear receptor ROR-gamma (Homo sapiens) (UniProt P51449); test: qHTS assay to identify small molecule antagonists of the retinoid-related orphan receptor gamma (ROR-gamma) signaling pathway (AID 1159521; active = well fitted curve in the direction sought with a large enough effect in the repeat runs; an effect the other way counts as inactive or inconclusive; note: nearly all actives have a fitted effect of over 50% in size; note: potency is the fitted concentration of half-maximal effect)
# Procedure, shortened: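 RORγ antagonism is scored from reduced reporter luminescence in Tet-on CHO cells. Induction used 1 uM final doxycycline hyclate for 16 h at 37 C, following a 2 h compound exposure.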
# [6] = qHTS assay to identify small molecule agonists of the AP-1 signaling pathway - cell viability counter screen (AID 1159525); note: nearly all actives have a fitted effect of over 55% in size
# Procedure, shortened: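 ME-180 AP-1-bla, 2500 cells/well, Opti-MEM + 0.5% dialyzed FBS; overnight 37 °C; cpd 15-pt titration, 5 h 37 °C; CellTiter-Glo 30 min RT; luminescence read; normalised to TOAB and DMSO controls.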
# [7] = qHTS assay to identify small molecule agonists of the AP-1 signaling pathway (AID 1159526)
# [8] = biological target: Retinoic acid receptor RXR-alpha (Homo sapiens) (UniProt P19793); test: qHTS assay to identify small molecule agonists of the RXR signaling pathway (AID 1159527); note: nearly all actives have a fitted effect of over 35% in size
# Retinoic acid receptor RXR-alpha (Homo sapiens), sequence (P19793 whole entry, looked up): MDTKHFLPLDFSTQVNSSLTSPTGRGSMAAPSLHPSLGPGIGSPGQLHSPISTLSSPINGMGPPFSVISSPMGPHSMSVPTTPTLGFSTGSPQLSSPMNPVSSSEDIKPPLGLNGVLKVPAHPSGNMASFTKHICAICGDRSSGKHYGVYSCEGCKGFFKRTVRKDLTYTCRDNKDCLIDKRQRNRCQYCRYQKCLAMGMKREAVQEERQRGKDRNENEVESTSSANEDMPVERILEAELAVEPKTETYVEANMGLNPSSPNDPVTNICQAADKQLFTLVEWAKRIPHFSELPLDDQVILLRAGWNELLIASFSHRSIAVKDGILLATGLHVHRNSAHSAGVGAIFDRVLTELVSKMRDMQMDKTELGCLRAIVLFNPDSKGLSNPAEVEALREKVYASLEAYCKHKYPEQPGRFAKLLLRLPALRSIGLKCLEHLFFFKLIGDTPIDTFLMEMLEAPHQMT
# Procedure, shortened: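 qHTS of the Tox21 10K library in GeneBLAzer RXR-alpha HEK 293T cells carrying a beta-lactamase reporter […]; 16 hr treatment, 9-cis retinoic acid as agonist control, FRET read-out.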
# [9] = qHTS assay to identify small molecule agonists of the endoplasmic reticulum stress response signaling pathway - cell viability counter screen (AID 1159517); note: series mostly up to about 61 µM; nearly all actives have a fitted effect of over 50% in size
# Procedure, shortened: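 Luminescence readout: CellTiter-Glo, 30 min RT, same wells as the ESRE-bla reporter read. HeLa ESRE-bla, 1,500 cells/well, o/n 37 C; cpd 5 hr 37 C/5% CO2.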
Compound,Potency [1],Potency [2],Potency [3],Potency [4],Potency [5],Potency [6],outcome [7],Potency [8],Potency [9]
O=C(O)CCS,inactive,inactive,inactive,inactive,inactive,inactive,inactive,inactive,
Oc1ccc2c(c1)Cc1ccccc1-2,inactive,inactive,inactive,inactive,inactive,inactive,inactive,,
O=C1CC[C@@H](C(=O)O)N1,inactive,inactive,inactive,inactive,,inactive,inactive,,
CC(C)(O)c1coc(S(=O)(=O)NC(=O)Nc2c3c(cc4c2CCC4)CCC3)c1,inactive,inactive,inactive,,,inactive,inactive,,
CC(C)(C(=O)c1cccnc1)c1cccnc1,inactive,inactive,inactive,inactive,inactive,inactive,inactive,inactive,
CSSc1ccoc1C,inactive,inactive,,inactive,inactive,inactive,inactive,inactive,inactive
Cc1ccccc1S(N)(=O)=O,inactive,inactive,,inactive,inactive,inactive,inactive,inactive,inactive
O=C(O)CCC(=O)OC[C@@H](NC(=O)C(Cl)Cl)[C@H](O)c1ccc([N+](=O)[O-])cc1,inactive,inactive,inactive,,inactive,inactive,inactive,inactive,
O=[N+]([O-])c1ccc2ncccc2c1,inactive,inactive,inactive,inactive,inactive,inactive,inactive,,
CCCOC(=O)c1c(Cl)c(Cl)c(Cl)c(Cl)c1C(=O)OCCC,,inactive,inactive,inactive,,inactive,,inactive,
C=C(C)C(=O)OCCC(F)(F)C(F)(F)C(F)(F)C(F)(F)C(F)(F)C(F)(F)F,,inactive,inactive,inactive,inactive,inactive,inactive,inactive,
CC(O)Cn1cnc2c1c(=O)n(C)c(=O)n2C (stereo unspecified),inactive,inactive,,inactive,inactive,inactive,inactive,inactive,inactive
CCN(CC)CCOC(=O)C(c1ccccc1)c1ccccc1,inactive,inactive,inactive,inactive,inactive,inactive,inactive,inactive,
Cc1cc(CCCOc2c(C)cc(-c3noc(C(F)(F)F)n3)cc2C)on1,inactive,inactive,inactive,,inactive,inactive,,inactive,
CCOC(=O)N1CCC(Nc2ccc(Cl)cc2N)CC1,inactive,inactive,,inactive,inactive,inactive,inactive,inactive,inactive
C1CCCCC1,inactive,inactive,inactive,inactive,,inactive,inactive,inactive,

Compound,Potency [1],Potency [2],Potency [3],Potency [4],Potency [5],Potency [6],outcome [7],Potency [8],Potency [9]
CNc1c2c(nn1C)CCCC2,inactive,inactive,,,inactive,inactive,inactive,inactive,inactive
O=c1[nH][nH]c(=O)c2cc([N+](=O)[O-])ccc12,inactive,inactive,inactive,inactive,inactive,inactive,inactive,,
CC1C(C)(C)C2=C(C(=O)CCC2)C1(C)C (stereo unspecified),inactive,inactive,,inactive,,inactive,,inactive,inactive
Nc1ccc(S(=O)(=O)NCc2ccccc2)cc1,,inactive,inactive,,,inactive,inactive,inactive,
CC(=O)Oc1cccc(O)c1,inactive,inactive,inactive,inactive,inactive,inactive,inactive,inactive,
CCN(CC)c1cccc(O)c1,inactive,inactive,,inactive,,inactive,inactive,inactive,inactive
C=CC(=O)O,inactive,inactive,inactive,inactive,inactive,inactive,inactive,inactive,
CC(CO)(CO)C(=O)O,inactive,inactive,,inactive,inactive,inactive,inactive,inactive,inactive
O[C@@H](CNC[C@H](O)[C@H]1CCc2cc(F)ccc2O1)[C@@H]1CCc2cc(F)ccc2O1,21.3 µM (active),inactive,inactive,,23.7 µM (active),inactive,inactive,,
C=CCOC(=O)COCCC(C)C,inactive,inactive,inactive,inactive,,inactive,inactive,,
CC(C)(C)S,inactive,inactive,,inactive,inactive,inactive,inactive,,inactive
CCOc1ncc(F)c(=O)[nH]1,inactive,inactive,inactive,inactive,,inactive,inactive,inactive,
Nc1cccc2c(N)cccc12,,inactive,inactive,,inactive,,,,
O=S(=O)(O)CO,,inactive,inactive,inactive,,inactive,inactive,inactive,
COC(=O)c1sccc1S(N)(=O)=O,inactive,inactive,,inactive,,inactive,inactive,inactive,inactive
